Assay outcomes as filed in PubChem BioAssay.
Compounds with a hit are over-represented: about 21% of the library has one in this group of screens.
ClpP mod = qHTS Assay for Activators of ClpP | ATP-dependent Clp protease proteolytic subunit (Bacillus subtilis (strain 168)), P80244 | purified B. subtilis ClpP, FRET peptide cleavage, 20 min | Potency, µM (series often up to 57.5 µM), for the others: top-dose activity change, negative = active | 340,000 compounds, 1.9% hits | AID 651965, 2013; active = well fitted falling curve with a large enough effect; inconclusive = small, poorly fitted or top-dose-only effect; inactive = no such curve, though single readings can be large or run the other way; note: potency is the fitted concentration of half-maximal effect; the source files actives as falling curves though it sought activators and does not explain the sign; nearly all actives have a fitted effect of over 65% in size
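ClpP 10 microg/mL final, pH 8 Tris/KCl buffer with BSA, glycerol, Tween-20; compound pinned in; FRET-FV substrate; RT 20 min; Ex320/Em430; ΔFRET vs ADEP 5.8 microM, DMSO, no enzyme.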
D3 ag = qHTS of D3 Dopamine Receptor Agonist: qHTS; D3R DiscoveRx beta-arrestin cells, luminescence, 90 min; max activation, %; 410,000 compounds, 0.58% hits; in the data active = max activation above about 30%; note: 0% is about no effect
Target sequence (P35462 whole entry, looked up): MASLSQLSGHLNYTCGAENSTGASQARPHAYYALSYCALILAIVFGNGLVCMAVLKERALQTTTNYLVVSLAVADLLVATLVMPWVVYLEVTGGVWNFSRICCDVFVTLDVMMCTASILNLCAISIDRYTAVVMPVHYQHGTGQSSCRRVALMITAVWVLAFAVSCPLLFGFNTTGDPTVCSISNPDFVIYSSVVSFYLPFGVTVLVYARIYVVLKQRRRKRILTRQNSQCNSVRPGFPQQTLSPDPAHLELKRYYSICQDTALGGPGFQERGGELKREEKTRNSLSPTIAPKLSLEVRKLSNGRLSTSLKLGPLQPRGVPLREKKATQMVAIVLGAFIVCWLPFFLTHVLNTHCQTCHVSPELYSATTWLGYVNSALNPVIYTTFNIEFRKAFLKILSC
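Agonist mode: compounds and dopamine controls were applied to plated cells for 90 min at 37 degrees C after an overnight attachment at 1500 cells/well. Luminescent read-out followed 30 - 60 minutes at room temperature with DiscoveRx detection reagent.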
IL-1B inflam inh = qHTS for Inhibitors of Inflammasome Signaling: IL-1-beta AlphaLISA Primary Screen. THP-1 LPS/ATP IL-1B secretion, AlphaLISA, 16 h; stronger effect = lower value. activity change, % at 57.5 µM. 360,000 compounds, 4.7% hits. AID 743279, 2014; in the data active = activity change below about -50%; inconclusive = mostly about -30% to -49%; note: % is set by controls: 0 for no effect and ±100 for the full control effect
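THP-1 cells pretreated 1 hr with compounds (up to 57.5 uM final), then stimulated with LPS (250 ng/mL final) plus ATP (1.25 mM final); secreted IL-1B measured by AlphaLISA after 16 hr, decreased signal indicating inhibition.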
DRD3 antagonist = qHTS of D3 Dopamine Receptor Antagonist: qHTS | 360,000 compounds, 2.5% hits | max response, negative = inhibition, % | D3R cells, DiscoveRx beta-arrestin luminescence, antagonist mode; stronger effect = lower value; in the data active = max response below about -50%; inconclusive = no clear call, values can overlap the other calls; note: % is set by controls: 0 for no effect and ±100 for the full control effect
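Cells plated overnight at 1500 cells/well, then exposed to library compounds with dopamine controls for 90 minutes at 37 degrees C. DiscoveRx reagent added for 30–60 minutes at room temperature; luminescence read, quantitative HTS format.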
TDP1 cell CPT = qHTS for Inhibitors of human tyrosyl-DNA phosphodiesterase 1 (TDP1): qHTS in cells in presence of CPT; chicken DT40 Tdp1-/-;hTDP1 cells + 20 nM CPT, ATP luminescence, 48 h; Potency, µM (doses to about 46.2 µM), without a hit: top-dose activity change, negative = growth inhibition, most hits filed as inhibitors; 420,000 compounds, 12% hits; AID 686979, 2013; note: potency is the fitted concentration of half-maximal effect; % is set by controls: 0 for no effect and ±100 for the full control effect; nearly all actives have a fitted effect of over 55% in size
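Chicken DT40 Tdp1-/- cells stably complemented with human TDP1 were seeded at 400 cells/well in medium containing 20 nM camptothecin, exposed to pin-transferred compounds, and grown at 37 °C for at least 48 hr. Viability was read as ATP luminescence.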
TDP1 cell noCPT = qHTS for Inhibitors of human tyrosyl-DNA phosphodiesterase 1 (TDP1): qHTS in cells in absence of CPT | DT40 Tdp1-/- hTDP1 cells, no CPT, ATP luminescence, 48 h | Potency, µM (series often up to 46.2 µM), for the others: at the top dose activity change, negative = growth inhibition, hits mostly inhibitors | 420,000 compounds, 15% hits; note: potency is the fitted concentration of half-maximal effect; % is set by controls: 0 for no effect and ±100 for the full control effect; nearly all actives have a fitted effect of over 55% in size
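Seeded 400 DT40-hTDP1 cells/well (vehicle DMSO, no 20 nM CPT); pinned compounds; ≥48 hr at 37 °C; CellTiter-Glo luminescence as viability measure.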
Active calls of the source: *; u = inconclusive; x = no result shown. Unless noted, calls come from the whole dose curve; as a rule, active = well fitted inhibition curve with a large enough effect; inconclusive = small, poorly fitted or top-dose-only effect; inactive = flat fitted curve, though single readings scatter.

SMILES | ClpP mod | D3 ag | IL-1B inflam inh | DRD3 antagonist | TDP1 cell CPT | TDP1 cell noCPT
COc1ccc(C2C(C(=O)Nc3cc(OC)c(OC)c(OC)c3)c3ccccc3C(=O)N2C)cc1OC (stereo unspecified) | x | -7 | 46 | -7 | -10% | -9%
N#Cc1ccc(-c2ccc(OCC(O)Cn3nnc4ccccc43)cc2)cc1 (stereo unspecified) | u | 1 | -59* | 47 | u | u
N#CC(=C1C=C(Br)C(=NO)C=C1Cl)c1cccc2ccccc12 | 1% | 11 | -19 | 0 | u | u
COc1cc2nc(SCC(=O)NCCc3ccccc3)n(Cc3ccco3)c(=O)c2cc1OC | 1% | -4 | -2 | u | -16% | -5%
CCCNC(=O)c1cc2c(c(-c3cccc(-c4ccccc4F)c3)n1)[C@@H](CCO)N(C(=O)CC1CC1)C2 | 1% | -12 | -16 | 0 | 26µM* | u
O=C(OCC(=O)N1CCCc2ccccc21)c1ccc(F)c(S(=O)(=O)N2CCOCC2)c1 | x | -4 | 31 | 2 | 4% | -15%
CN(Cc1ccccc1Cl)C(=O)CNC(=O)C12CC3CC(CC(C3)C1)C2 | 3% | 1 | 4 | -4 | 21µM* | u
Cc1ccccc1NS(=O)(=O)c1ccc2[nH]cc(C(=O)NC3CCCCC3)c(=O)c2c1 | -26% | 4 | x | x | u | u
O=C(CN1CCN(C(c2ccccc2)c2ccccc2)CC1)N1CCOCC1 | 1% | 10 | 16 | 3 | 9% | -5%
O=C(COc1ncnc2ccccc12)Nc1ccc(Cl)c(S(=O)(=O)N2CCOCC2)c1 | x | 3 | 25 | 10 | -3% | -27%
O=C(C1CC1)N1CCc2cc(S(=O)(=O)N(CCO)Cc3ccccc3)ccc21 | 0% | -7 | -8 | 7 | u | 23µM*
O=C(NC(=S)Nc1ccc(N2CCN(C(=O)c3ccccc3)CC2)cc1)c1cccs1 | x | 4 | -60* | -6 | u | 26µM*
COc1ccc(N(C(C)=O)c2nc3ccccc3[nH]2)cc1 | 0% | -2 | -11 | -8 | 0% | u
Nn1c(SCc2ccc(Br)cc2)nnc1-c1cccnc1 | 1% | -13 | 7 | 0 | -27% | -6%
NCCc1ccc(O)c(O)c1 | -2% | x | -1 | x | 5.2µM* | 4.6µM*
CCCCNC(=O)c1cc(-c2ccc(OC)cc2)on1 | -5% | -2 | 3 | -24 | -30% | -27%
O=C(NCc1ccccc1)C1=C[C@@H](c2csc3ccccc23)C[C@@H](OCc2ccc(CO)cc2)O1 | -7% | 12 | u | 8 | 2.9µM* | 4.6µM*
CCOC(=O)C1CCCN(C(=S)Nc2ccc(Nc3ccccc3)cc2)C1 (stereo unspecified) | x | -5 | -96* | -9 | u | 23µM*
Cc1cc(NC(=O)CSc2nc(-c3ccco3)cc(C(F)(F)F)n2)n(-c2ccccc2)n1 | 2% | -8 | 45 | -19 | 4.1µM* | 4.1µM*
COc1ccc(/C=N/Nc2ncccc2[N+](=O)[O-])c(OC)c1 | 2% | -3 | -17 | -54* | -2% | u
CCCCn1c(N)c(N(CC(C)C)C(=O)C2CCN(S(=O)(=O)c3ccc(C)cc3)CC2)c(=O)[nH]c1=O | 1% | 3 | 0 | -23 | -14% | -18%
Nc1ccc2nc(SCC(=O)Nc3ccc(N4CCOCC4)c(Cl)c3)sc2c1 | 2% | 15 | -28 | 4 | u | 23µM*
O=C(NCCOc1ccccc1)c1cc([N+](=O)[O-])ccc1N1CCOCC1 | 1% | -13 | -11 | 24 | 1.8µM* | 1.6µM*
